Test results as given in PubChem BioAssay.
Calls of active or inactive are those of the source.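 The calls were made as follows: active = compounds whose cell count with miR-34 switched on is under 0.7 times the count with it off; inactive = the rest.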

Test: viability loss with induced miR-34 in A549 – imaging, A549 dox-inducible miR-34, nuclei and caspase counts, primary screen (AID 1347080); also: test concentration not given here
Conditions: A549 miR-34 inducible, Hoechst nuclei count, 48 h; stronger effect = lower value; cell number ratio, induced over uninduced

Row | SMILES | fold change
1 | O=C(OCc1ccccc1)[C@H](O)c1ccccc1 | 1.04 (inactive)
2 | CCCCC[C@H](O)/C=C/[C@H]1[C@H](O)CC(=O)[C@@H]1CCCCCCCCC(=O)O | 0.947 (inactive)
3 | CCCCCCCCCCCCCCP(=O)(O)O | 0.898 (inactive)
4 | CCCCCCCC/C=C\CCCCCCCC(=O)N[C@H](CO)Cc1ccc(O)cc1 | 1.03 (inactive)
5 | CCCCC[C@@](C)(O)/C=C/[C@@H]1C(C/C=C\CCCC(=O)O)[C@@H](O)C[C@H]1O (stereo not given in full) | 0.939 (inactive)
6 | CCCCC[C@H](O)/C=C/[C@@H]1[C@H]2CC(CCCCC(=O)O)O[C@H]2C[C@H]1O (stereo not given in full) | 0.937 (inactive)
7 | CCCCC[C@H](O)/C=C/[C@@H]1[C@H](CCCCCCC(=O)O)[C@@H](O)C[C@H]1O | 0.957 (inactive)
8 | CC(=O)O[C@@]12C[C@@H](C)[C@@]3(O)[C@@H](C=C(CO)C[C@]4(O)C(=O)C(C)=C[C@@H]34)[C@@H]1C2(C)C | 0.95 (inactive)
9 | CCCCCCCCCCCCCCCCOC[C@H](COP(=O)([O-])OCC[N+](C)(C)C)OCC | 0.91 (inactive)
10 | CCCCCCCCCCCCCCCC(=O)N[C@H](C)CO | 0.916 (inactive)
11 | CCCCC[C@](C)(O)/C=C/[C@@H]1[C@@H](C/C=C\CCCC(=O)O)[C@@H](O)C[C@H]1O | 0.971 (inactive)
12 | CCCCCCCC/C=C\CCCCCC(=O)O | 0.938 (inactive)
13 | Cc1c(C)c2c(c(C)c1O)CCC(C)(CCCC(C)C(=O)O)O2 (stereo not given) | 0.962 (inactive)
14 | CCCCC[C@@](C)(O)/C=C/[C@@H]1[C@@H](C/C=C\CCCC(=O)OC)[C@@H](O)C[C@H]1O | 0.949 (inactive)
15 | COc1ccc(/C=C/c2ccccc2F)cc1 | 0.866 (inactive)
16 | CCCCCCCCCCOc1ccc(OCC(=O)Cn2cc(C(=O)OC)c3cc(C(=O)O)ccc32)cc1 | 0.961 (inactive)
17 | OCCC/C=C/c1ccccc1 | 0.953 (inactive)
18 | CC(C)=CCC/C(C)=C/CC/C(C)=C/CC[C@]1(C)CCc2cc(O)cc(C)c2O1 | 0.922 (inactive)
19 | CC(C)(C)OC(=O)Nc1cccc2[nH]ccc12 | 0.913 (inactive)
20 | CCCCCCC[C@H](O)/C=C/[C@@H]1[C@@H](C/C=C\CCCC(=O)O)[C@@H](O)C[C@H]1O | 0.945 (inactive)

Row | SMILES | fold change
21 | O=P(O)(O)OC1[C@H](O)[C@H](O)C(O)[C@H](O)[C@H]1O (stereo not given in full) | 1.11 (inactive)
22 | C[C@]12CC[C@@H]3c4cc(O)c(O)cc4CC[C@H]3[C@@H]1CC[C@@H]2O | 0.847 (inactive)
23 | CC#CCC(C)[C@@H](O)/C=C/[C@@H]1[C@H]2C/C(=C\CCCC(=O)O)C[C@H]2C[C@H]1O (stereo not given in full) | 0.903 (inactive)
24 | CCCCCCCCCCCCCCCCCC(=O)N[C@H]1CCOC1=O | 1.11 (inactive)
25 | CCCCCC/C=C\CCCCCCCC(=O)OCC | 0.904 (inactive)
26 | NC(=O)CCC/C=C\C[C@@H]1[C@@H](/C=C/[C@@H](O)CCc2ccccc2)[C@H](O)C[C@@H]1O | 0.961 (inactive)
27 | CCCCC/C=C/C/C=C/CCCCCCCC(=O)O | 1.12 (inactive)
28 | CC(C)Oc1ccc(Cc2ccc(NC3=NCCN3)cc2)cc1 | 0.976 (inactive)
29 | OC1C[C@@H]2[C@@H](CC[C@@H](O)CCc3ccccc3)[C@H](O)C[C@@H]2O1 (stereo not given in full) | 1.04 (inactive)
30 | CCCC[C@H](C)C[C@H](O)/C=C/[C@@H]1[C@@H](CCCCCCC(=O)O)[C@@H](O)C[C@H]1O | 0.931 (inactive)
31 | CCNC1=N[C@@H]2[C@@H](O)[C@H](O)[C@@H](CO)O[C@@H]2S1 | 0.906 (inactive)
32 | CCCCC[C@H]1/C=C/[C@@H]2[C@@H](C/C=C\CCCC(=O)O1)[C@@H](O)C[C@H]2O | 0.933 (inactive)
33 | CCCCCCCCCC(=O)N[C@@H](CN1CCOCC1)[C@@H](O)c1ccccc1 | 0.924 (inactive)
34 | O=C(O)CCCCCC[C@@H]1C(=O)NC(=O)N1CCC(O)C1CCCCC1 (stereo not given in full) | 1.01 (inactive)
35 | O=C(O)CCC/C=C\C[C@H]1[C@@H](/C=C/[C@@H](O)CCc2ccccc2)[C@H](O)C[C@@H]1O | 0.9 (inactive)
36 | O=C(O)CCCCCCCCCCCNC(=O)NC12CC3CC(CC(C3)C1)C2 | 0.971 (inactive)
37 | COc1ccc(/C=C/c2cc(O)cc(O)c2)cc1O | 0.915 (inactive)
38 | CCCCC(C)(C)[C@H](O)/C=C/[C@H]1C=CC(=O)[C@@H]1CCCCCCC(=O)O | 1 (inactive)
39 | O=C(O)CCCCCCC1C(=O)N(Cc2ccccc2)C(=O)N1NCC(O)C1CCCCC1 (stereo not given) | 0.813 (inactive)
40 | CC(C(=O)Nc1cccc(N=Cc2c(O)ccc3ccccc23)c1)c1ccccc1 (stereo not given) | 0.971 (inactive)

Same assay, conditions: A549 miR-34 inducible, Hoechst nuclei count, 48 h; measured here: relative caspase fold change +Dox/-Dox

Row | SMILES | fold change
41 | O=C(OCc1ccccc1)[C@H](O)c1ccccc1 | 0.545
42 | CCCCC[C@H](O)/C=C/[C@H]1[C@H](O)CC(=O)[C@@H]1CCCCCCCCC(=O)O | 1.98
43 | CCCCCCCCCCCCCCP(=O)(O)O | 0.729
44 | CCCCCCCC/C=C\CCCCCCCC(=O)N[C@H](CO)Cc1ccc(O)cc1 | 1.33
45 | CCCCC[C@@](C)(O)/C=C/[C@@H]1C(C/C=C\CCCC(=O)O)[C@@H](O)C[C@H]1O (stereo not given in full) | 1.76
46 | CCCCC[C@H](O)/C=C/[C@@H]1[C@H]2CC(CCCCC(=O)O)O[C@H]2C[C@H]1O (stereo not given in full) | 1.39
47 | CCCCC[C@H](O)/C=C/[C@@H]1[C@H](CCCCCCC(=O)O)[C@@H](O)C[C@H]1O | 1.43
48 | CC(=O)O[C@@]12C[C@@H](C)[C@@]3(O)[C@@H](C=C(CO)C[C@]4(O)C(=O)C(C)=C[C@@H]34)[C@@H]1C2(C)C | 1.47
49 | CCCCCCCCCCCCCCCCOC[C@H](COP(=O)([O-])OCC[N+](C)(C)C)OCC | 1.05
50 | CCCCCCCCCCCCCCCC(=O)N[C@H](C)CO | 0.934
51 | CCCCC[C@](C)(O)/C=C/[C@@H]1[C@@H](C/C=C\CCCC(=O)O)[C@@H](O)C[C@H]1O | 1.48
52 | CCCCCCCC/C=C\CCCCCC(=O)O | 0.407
53 | Cc1c(C)c2c(c(C)c1O)CCC(C)(CCCC(C)C(=O)O)O2 (stereo not given) | 0.303
54 | CCCCC[C@@](C)(O)/C=C/[C@@H]1[C@@H](C/C=C\CCCC(=O)OC)[C@@H](O)C[C@H]1O | 1.07
55 | COc1ccc(/C=C/c2ccccc2F)cc1 | 1.67
56 | CCCCCCCCCCOc1ccc(OCC(=O)Cn2cc(C(=O)OC)c3cc(C(=O)O)ccc32)cc1 | 0.386
57 | OCCC/C=C/c1ccccc1 | 1.17
58 | CC(C)=CCC/C(C)=C/CC/C(C)=C/CC[C@]1(C)CCc2cc(O)cc(C)c2O1 | 1.06
59 | CC(C)(C)OC(=O)Nc1cccc2[nH]ccc12 | 0.676
60 | CCCCCCC[C@H](O)/C=C/[C@@H]1[C@@H](C/C=C\CCCC(=O)O)[C@@H](O)C[C@H]1O | 1.5

Row | SMILES | fold change
61 | O=P(O)(O)OC1[C@H](O)[C@H](O)C(O)[C@H](O)[C@H]1O (stereo not given in full) | 0.357
62 | C[C@]12CC[C@@H]3c4cc(O)c(O)cc4CC[C@H]3[C@@H]1CC[C@@H]2O | 2.78
63 | CC#CCC(C)[C@@H](O)/C=C/[C@@H]1[C@H]2C/C(=C\CCCC(=O)O)C[C@H]2C[C@H]1O (stereo not given in full) | 1.4
64 | CCCCCCCCCCCCCCCCCC(=O)N[C@H]1CCOC1=O | 1.44
65 | CCCCCC/C=C\CCCCCCCC(=O)OCC | 1.03
66 | NC(=O)CCC/C=C\C[C@@H]1[C@@H](/C=C/[C@@H](O)CCc2ccccc2)[C@H](O)C[C@@H]1O | 1.58
67 | CCCCC/C=C/C/C=C/CCCCCCCC(=O)O | 0.989
68 | CC(C)Oc1ccc(Cc2ccc(NC3=NCCN3)cc2)cc1 | 0.967
69 | OC1C[C@@H]2[C@@H](CC[C@@H](O)CCc3ccccc3)[C@H](O)C[C@@H]2O1 (stereo not given in full) | 0.862
70 | CCCC[C@H](C)C[C@H](O)/C=C/[C@@H]1[C@@H](CCCCCCC(=O)O)[C@@H](O)C[C@H]1O | 1.78
71 | CCNC1=N[C@@H]2[C@@H](O)[C@H](O)[C@@H](CO)O[C@@H]2S1 | 1.7
72 | CCCCC[C@H]1/C=C/[C@@H]2[C@@H](C/C=C\CCCC(=O)O1)[C@@H](O)C[C@H]2O | 1
73 | CCCCCCCCCC(=O)N[C@@H](CN1CCOCC1)[C@@H](O)c1ccccc1 | 0.927
74 | O=C(O)CCCCCC[C@@H]1C(=O)NC(=O)N1CCC(O)C1CCCCC1 (stereo not given in full) | 2.01
75 | O=C(O)CCC/C=C\C[C@H]1[C@@H](/C=C/[C@@H](O)CCc2ccccc2)[C@H](O)C[C@@H]1O | 0.837
76 | O=C(O)CCCCCCCCCCCNC(=O)NC12CC3CC(CC(C3)C1)C2 | 0.546
77 | COc1ccc(/C=C/c2cc(O)cc(O)c2)cc1O | 0.703
78 | CCCCC(C)(C)[C@H](O)/C=C/[C@H]1C=CC(=O)[C@@H]1CCCCCCC(=O)O | 1.69
79 | O=C(O)CCCCCCC1C(=O)N(Cc2ccccc2)C(=O)N1NCC(O)C1CCCCC1 (stereo not given) | 2.25
80 | CC(C(=O)Nc1cccc(N=Cc2c(O)ccc3ccccc23)c1)c1ccccc1 (stereo not given) | 1.6
